Experimental data published in PubChem BioAssay (NCI).
This is part of a sample that, as a whole, favours compounds with a hit. Of some 83,000 tested, about 20% had one in any assay.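 Plates (96-well) were seeded with cells, treated with compound at one concentration, and incubated for 48 hours before percent growth was determined.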 Values without a mark were called inactive. Activity calls are given as the source filed them. The calls were made as follows: active = growth percent below 10; inactive = the rest.

Key:
Test in all cases: NCI-60 one-dose screen, 48 h (100 = growth as untreated, 0 = no growth, -100 = all killed)
Conditions in all cases: 10 µM unless noted
NCI-H23 lung = tested on: NCI-H23 lung
NCI-H226 lung = tested on: NCI-H226 lung
NCI-H322M lung = tested on: NCI-H322M lung
HOP-62 NSCLC = tested on: HOP-62 NSCLC
NCI-H460 lung = tested on: NCI-H460 lung
HOP-92 NSCLC = tested on: HOP-92 NSCLC
NCI-H522 lung = tested on: NCI-H522 lung
A549/ATCC NSCLC = tested on: A549/ATCC NSCLC
786-0 renal = tested on: 786-0 renal
COLO 205 colon = tested on: COLO 205 colon
DU-145 prostate = tested on: DU-145 prostate
K-562 leukemia = tested on: K-562 leukemia
MALME-3M melanoma = tested on: MALME-3M melanoma
MDA-MB-231 breast = tested on: MDA-MB-231 breast
RXF 393 renal = tested on: RXF 393 renal
SF-268 CNS = tested on: SF-268 CNS
SF-295 CNS = tested on: SF-295 CNS
SF-539 CNS = tested on: SF-539 CNS
UACC-257 melanoma = tested on: UACC-257 melanoma
M14 melanoma = tested on: M14 melanoma

| SMILES | growth (NCI-H23 lung) | growth (NCI-H226 lung) | growth (NCI-H322M lung) | growth (HOP-62 NSCLC) | growth (NCI-H460 lung) | growth (HOP-92 NSCLC) | growth (NCI-H522 lung) | growth (A549/ATCC NSCLC) | growth (786-0 renal) | growth (COLO 205 colon) | growth (DU-145 prostate) | growth (K-562 leukemia) | growth (MALME-3M melanoma) | growth (MDA-MB-231 breast) | growth (RXF 393 renal) | growth (SF-268 CNS) | growth (SF-295 CNS) | growth (SF-539 CNS) | growth (UACC-257 melanoma) | growth (M14 melanoma) |
| --- | --- | --- | --- | --- | --- | --- | --- | --- | --- | --- | --- | --- | --- | --- | --- | --- | --- | --- | --- | --- |
| CC(C)CSc1nc(NCCc2c[nH]c3ccccc23)c(C#N)c(-c2ccc(Cl)cc2)n1 | 69.2% | 51.3% | 86.5% | 49.3% | 30.3% | 36.3% | 68.7% | 63% | 67% | 41% | 67.1% | 13.6% | 81.9% | 48.2% | 31% | 55% | 66.4% | 60.9% | 85.8% | – |
| CN(C)c1ccnc(NCCCSC(c2ccccc2)(c2ccccc2)c2ccccc2)c1 | 62.7% | 53% | 61.5% | 74.3% | -19.2% (active) | -2.94% (active) | 41.1% | 48.4% | 8.23% (active) | -74.6% (active) | 46.2% | -36.6% (active) | -94.6% (active) | 31% | 6.09% (active) | 78.8% | 17% | 41.6% | -26.9% (active) | – |
| CC(C)CSc1nc(NCCc2c[nH]c3ccccc23)c(C#N)c(-c2ccc(F)cc2)n1 | 72.9% | 44.9% | 91.2% | 34.9% | 11.6% | 50.9% | 62.4% | 51.2% | 67.9% | 31.6% | 58.6% | 18.9% | 73% | 40.8% | 26.1% | 51.9% | 46.7% | 47.9% | 81% | 62.7% |
| COc1ccc(-c2nc3ccc(C(=O)NN4C(=O)c5ccc([N+](=O)[O-])cc5C4=O)cc3[nH]2)cc1 | 98% | 79.9% | 96.1% | 91.8% | 100% | 81% | 88.6% | 93% | 87.7% | 105% | 109% | 102% | 87.9% | 90.1% | 68.4% | 105% | 88.2% | 91.1% | 94.2% | – |
| Cc1cc(=O)oc2cc(OCCCOc3ccc(/C=C/C(=O)Nc4ccccc4N)cc3)ccc12 | 45.2% | 18.4% | 54.7% | 16.7% | 14.5% | 43.4% | -13.8% (active) | 25.8% | 26.1% | -53.6% (active) | 33.1% | 18.2% | 42% | -2.67% (active) | 49.5% | 21.9% | 27.4% | 1.75% (active) | 38.2% | 41.8% |
| CCCCSc1nc(NCCc2c[nH]c3ccccc23)c(C#N)c(-c2ccc(F)cc2)n1 | 82.3% | 72.5% | 86.3% | 68.5% | 25.7% | 55.7% | 69% | 74.5% | 71.8% | 57.8% | 66.4% | 22.2% | 90.9% | 52.2% | 65.2% | 54.9% | 62.1% | 65.2% | 97.9% | 65.9% |
| CCN1C(=O)N(CC)C2NNC(Sc3c(C(=O)O)c4ccccc4n(C4CCCC4)c3=O)=NC21 (configuration not stated) | 36.8% | 42% | 67.3% | 44.1% | 4.22% (active) | 73.4% | -23.1% (active) | 28.2% | 22.9% | -31.1% (active) | 2.94% (active) | 13.9% | 72.4% | 12.3% | 50.2% | 39.2% | 8% (active) | -24.7% (active) | 58.7% | -7.72% (active) |
| COc1ccc(-c2ccnc(SCc3cc4cc(Cl)ccc4[nH]c3=O)n2)cc1 | 57.8% | -32.1% (active) | 87.8% | -17.3% (active) | 19.6% | -32% (active) | 34.2% | 60.7% | -25.5% (active) | 105% | 35.6% | 79.1% | 27.9% | 26.9% | -10.7% (active) | 0.935% (active) | 26.5% | 46.2% | 72.1% | 73.8% |
| Cc1ccc([C@H]2C(C(=O)c3ccc(Cl)cc3)C3(N[C@@H]2c2ccccc2)C(=O)Nc2ccc(Cl)cc23)cc1 (some centres not stated) | 52.8% | 61.4% | 67.4% | 65.1% | 39.7% | 16.6% | 43.9% | 33.2% | 39.1% | 44.5% | 71.8% | 22.2% | 87.2% | 50.7% | 27% | 55.8% | 48.2% | 77% | 69.8% | 44.8% |
| CN(C)c1ccnc(CNCCSC2(c3ccccc3)c3ccccc3C=Cc3ccccc32)c1 | -30.6% (active) | 16.7% | 29.1% | 9.26% (active) | -87.4% (active) | -17.2% (active) | -73.6% (active) | 0.815% (active) | -46.8% (active) | -84.7% (active) | -26.1% (active) | -27.1% (active) | -93.4% (active) | -49.5% (active) | -36.6% (active) | -30.7% (active) | -70.5% (active) | -96.5% (active) | -66.3% (active) | -80.8% (active) |
| CCOc1ccc(C(=O)NC(=S)Nc2ccc(S(N)(=O)=O)cc2)cc1 | 97.5% [100 µM] | 97.1% [100 µM] | 101% [100 µM] | 102% [100 µM] | 102% [100 µM] | 87.9% [100 µM] | 77.5% [100 µM] | 101% [100 µM] | 99% [100 µM] | 119% [100 µM] | 105% [100 µM] | 98.1% [100 µM] | 87.6% [100 µM] | 102% [100 µM] | 102% [100 µM] | 102% [100 µM] | 104% [100 µM] | 91.7% [100 µM] | 90.6% [100 µM] | 102% [100 µM] |
| COc1cc2c(c(OC)c1OC)C(=O)CC(c1cccc(NC(=O)c3cccc([N+](=O)[O-])c3)c1)O2 (configuration not stated) | 38.2% | 38.4% | 63.3% | 47.9% | 35.4% | 17% | -7.5% (active) | 43.8% | 59.7% | 51.8% | 26.9% | 25.7% | 33.5% | 24.2% | 43.6% | 38.4% | 44.6% | 48.7% | 44.1% | 37.2% |
| O=c1[nH]c2ccccc2cc1CSc1nccc(-c2ccc3ccccc3c2)n1 | 77.8% | 70.4% | 96% | 71.5% | 77% | 68.5% | 49.6% | 56.8% | 78.3% | 83.3% | 81% | 10.1% | 86.3% | 58.2% | 59.1% | 85.4% | 70.8% | 71.2% | 99.3% | 56.1% |
| C=CC[N+](C)(C)CCn1c2ccccc2c2nc3cc(C)c(C)cc3nc21 | 70.5% | 92.5% | 102% | 96.3% | 104% | 111% | 51.5% | 106% | 89% | 88.6% | 105% | 75.7% | 57.1% | 105% | 89.2% | 56.1% | 99.6% | 56.8% | 86% | 96.2% |
